# According to ChEMBL document CHEMBL3988442, “University of Dundee, Small-Polar-MMV Screening Library” (2021):
# Molecular target: Chromo domain-containing protein 1 (Saccharomyces cerevisiae (strain ATCC 204508 / S288c) (Baker's yeast)) (UniProt P32657)
# Experiment: ScCHD-1 Enzyme Inhibition Assay
# Format: functional
# Parameters: scale not given: in the data most compounds retested in dose-response had high values
# Details: 30 µM
# Sequence of Chromo domain-containing protein 1 (Saccharomyces cerevisiae (strain ATCC 204508 / S288c) (Baker's yeast)) (P32657 whole entry, the tested form may be a part): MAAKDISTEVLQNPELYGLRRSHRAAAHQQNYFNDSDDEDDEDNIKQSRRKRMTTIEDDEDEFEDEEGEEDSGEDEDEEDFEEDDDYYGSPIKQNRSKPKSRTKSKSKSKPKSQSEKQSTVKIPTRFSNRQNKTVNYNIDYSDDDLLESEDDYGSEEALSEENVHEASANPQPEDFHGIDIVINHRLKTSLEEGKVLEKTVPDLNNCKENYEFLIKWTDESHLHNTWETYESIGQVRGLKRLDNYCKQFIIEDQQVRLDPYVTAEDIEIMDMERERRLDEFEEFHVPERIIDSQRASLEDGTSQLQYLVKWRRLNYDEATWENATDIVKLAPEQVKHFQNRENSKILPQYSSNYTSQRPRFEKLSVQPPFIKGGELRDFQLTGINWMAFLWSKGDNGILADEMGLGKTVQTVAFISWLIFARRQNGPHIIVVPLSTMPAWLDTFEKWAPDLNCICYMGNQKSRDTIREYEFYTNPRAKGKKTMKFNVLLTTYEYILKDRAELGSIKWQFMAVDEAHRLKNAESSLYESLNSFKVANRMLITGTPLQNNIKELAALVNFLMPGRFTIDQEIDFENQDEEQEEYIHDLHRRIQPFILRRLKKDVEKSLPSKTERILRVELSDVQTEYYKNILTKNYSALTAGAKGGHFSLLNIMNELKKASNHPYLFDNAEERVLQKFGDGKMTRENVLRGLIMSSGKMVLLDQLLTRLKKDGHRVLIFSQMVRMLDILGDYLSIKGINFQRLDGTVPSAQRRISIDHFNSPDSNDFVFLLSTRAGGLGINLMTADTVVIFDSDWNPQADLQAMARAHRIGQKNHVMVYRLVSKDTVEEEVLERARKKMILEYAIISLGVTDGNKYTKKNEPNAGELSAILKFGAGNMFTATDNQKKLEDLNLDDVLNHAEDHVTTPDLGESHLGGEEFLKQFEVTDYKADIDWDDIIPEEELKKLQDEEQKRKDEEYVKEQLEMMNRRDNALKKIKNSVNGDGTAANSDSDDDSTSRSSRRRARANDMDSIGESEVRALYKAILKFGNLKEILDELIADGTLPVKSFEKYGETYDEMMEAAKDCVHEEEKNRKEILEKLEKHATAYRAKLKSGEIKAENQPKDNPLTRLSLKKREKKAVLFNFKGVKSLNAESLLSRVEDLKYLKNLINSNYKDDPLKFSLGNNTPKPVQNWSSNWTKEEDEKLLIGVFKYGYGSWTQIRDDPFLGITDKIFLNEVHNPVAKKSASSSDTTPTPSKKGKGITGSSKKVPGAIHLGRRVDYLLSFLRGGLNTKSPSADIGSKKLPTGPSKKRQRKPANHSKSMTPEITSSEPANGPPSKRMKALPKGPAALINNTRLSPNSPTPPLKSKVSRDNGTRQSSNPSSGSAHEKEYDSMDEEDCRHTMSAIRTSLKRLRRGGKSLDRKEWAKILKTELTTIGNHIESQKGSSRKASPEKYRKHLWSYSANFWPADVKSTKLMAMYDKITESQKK
row,SMILES,Percent Effect [%]
1,CCn1cc(Br)c(C(=O)NCc2cccnc2)n1,-1.44
2,CCNC(=O)N1CCCCC1CCO (stereo not given),-10.1
3,Cc1ccc(CN2Cc3c(C(=O)N(C)C)nn(C)c3C2)s1,-3.35
4,COc1ccc(-n2ccc(C(=O)N3CCC(C(N)=O)C3)n2)cc1 (stereo not given),-1.19
5,CC(C)(C)C(=O)NCCC(=O)NC(C)(C)c1ccc2c(c1)OCCO2,1.77
6,Cn1ncc2c(NCCOc3ccc(F)cc3)nc(C3CCCC3)nc21,-3.29
7,O=C(CCc1ccsc1)NCC1CCN(c2ccccc2)C1 (stereo not given),-1.39
8,CC(NC(=O)COc1nc(C(C)(C)C)no1)c1ccco1 (stereo not given),-1.56
9,CCOCCN1CCN(Cc2nnc(C3CC3)o2)CC1CC (stereo not given),-5.28
10,Cc1nccc(CNC(=O)NCCOc2ccc(F)c(F)c2)n1,-9.47
11,COC[C@]12COC[C@H]1CN(Cc1cc(OC)cc(OC)c1)C2,2.95
12,CN(C)CC(=O)N1CCC2(CC1)CN(c1ccsc1)C(=O)CO2,-3.46
13,COc1ccc(-c2nnc(SC(C)C(=O)NC3CC3)[nH]2)c(OC)c1 (stereo not given),-7.11
14,Cc1cc(NC(=O)CCN2CCCC2Cn2cncn2)no1 (stereo not given),-27.3
15,CCN(CC)c1ccc(C(=O)NCc2cccnc2-n2cncn2)cn1,-5.91
16,O=C(c1ccco1)N1CCOCC2(C1)CN(c1ccccc1)C(=O)CO2 (stereo not given),-5.45
17,O=C(Cc1ccc2c(c1)CCO2)N1CCCCC1Cn1cccn1 (stereo not given),-7.71
18,CCCc1cc(=O)[nH]c2nnc(SCC(=O)NCc3ccc(C)cc3)n12,-7.5
19,CCc1cnc(CN(C(C)=O)C2CCN(CCc3cnn(C)c3)C2)o1 (stereo not given),-6.82
20,Cc1nc(C)n(CC2CCCN(CCc3ccncc3)C2)n1 (stereo not given),-9.61

row,SMILES,Percent Effect [%]
1,CCS(=O)(=O)N(C)C(=O)c1cc(C)n(-c2cccc(OC)c2)c1C,-8.76
2,CCN(Cc1cccc(Cl)c1)Cc1nc2c(cnn2C)c(=O)[nH]1,-17.4
3,Cc1cc(-c2cnn(CCNC(=O)C3CCCO3)c2C2CC2)on1 (stereo not given),0.889
4,COc1ccc(NC(=O)N2CCCC2c2ccco2)cc1OC (stereo not given),-9.73
5,Cn1cnc2c1C(COCC1CCOCC1)CN(C1CCOCC1)C2 (stereo not given),-4.46
6,CCC(C)NC(=O)Cc1c(C)nc2c(c1C)c(=O)[nH]n2C (stereo not given),-1.16
7,CN(C)C(=O)CN1C[C@@H]2CC[C@H](C1)N(Cc1cccc(Cl)c1Cl)C2,0.27
8,Cn1ccc(CN2CCC(COC3CCCC3)CC2)cc1=O,-25.3
9,Cn1cc(CCNC(=O)CCc2ccc3c(c2)OCO3)cn1,-6.68
10,Cc1cc(C(=O)N2CC[C@H](OCC3CC3)[C@@H]2Cc2cccnc2)no1,-5.62
11,O=C(c1ccc(=O)[nH]n1)N1CC(c2nc(Cc3ccccc3)no2)C1,-5.6
12,Cc1cnn(CC2CCCCN2C(=O)c2ccc3nnc(C)n3c2)c1 (stereo not given),-5.8
13,CN(Cc1ccco1)C(=O)[C@H]1CSCN1C(=O)OC(C)(C)C,-3.35
14,c1csc(-c2nc(CNC3CCc4ncnn4C3)co2)c1 (stereo not given),-4.74
15,Cn1cc(CCNC(=O)NCc2nnc3n2CCC3)cn1,-6.44
16,Cc1nn(C)c(N(C)C)c1CNCc1cccnc1-n1cncn1,-7.57
17,Cn1ncc2c(=O)[nH]c(CN3CCCC3Cc3ccccc3)nc21 (stereo not given),-6.42
18,COc1ccccc1CC1CCCN(CC(N)=O)C1 (stereo not given),-6.07
19,Cc1noc(C(C)C)c1C(=O)NCc1cc(F)cc(F)c1,-9.23
20,Cc1nc(CN(Cc2ccccc2)C2CCS(=O)(=O)C2)oc1C (stereo not given),-6.72
